In all, about 120,000 compounds went through this assay and about 270 (0.23%) were called active. Inconclusive results (about 5%) are left out. For the sample, actives were picked, then their nearest neighbours and some compounds at random. Unmarked numbers belong to inactive results. Calls follow the shape of the full dose curve.
assay: Primary qHTS Assay for Foot and Mouth Disease Virus Antivirals against NCGC Sytravon and CBC Compound Libraries: Firefly Luciferase Signal; details: FMDV antiviral cell assay; series mostly up to 57.5 µM; activity change, negative = inhibition: at the top concentration; also: nearly all actives have a fitted effect of over 60% in size
% is scaled to controls: 0 for no effect and ±100 for the full control effect; potency is read from the fitted curve at half-maximal effect.

SMILES	activity change, negative = inhibition	Potency
COC1CC(OC2CCC3(C=O)[C@H]4CCC5(C)C(C6=CC(=O)OC6)CCC5(O)[C@@H]4CCC3(O)C2)OC(C)C1O (stereo partly drawn)	–	0.282 µM (active)
Cc1cnc(NC(=O)c2nc(C)n(-c3ccc(F)cc3)n2)s1	180%	–
O=C(CN1CCN(C(=O)c2nn(Cc3ccccc3)c(=O)c3ccccc23)CC1)Nc1ccc(F)cc1	29.2%	–
CCOc1cc(-c2nnc(SCC(=O)NC3CCCCC3)nc2-c2ccc(OC)c(OCC)c2)ccc1OC	-17.6%	–
Cc1ccc2nc(-c3ccccn3)cc(C(=O)O)c2c1	21.3%	–
Cc1ccc(NC(=O)COC(=O)c2ccc(C3Nc4ccccc4S(=O)(=O)N3)cc2)cc1 (stereo not drawn)	2.63%	–
CCOC(=O)C1(C(C)=O)CC(C(=O)c2ccccc2)C(c2ccccc2)C(C(=O)c2ccccc2)C1 (stereo not drawn)	1.77%	–
Cc1cc(C)c2c(c1)/C(=N/Nc1nc3ccccc3[nH]1)CCC2	–	4.47 µM (active)
Cn1cc2c(C(F)(F)F)cc(=O)n(CCC(=O)O)c2n1	6.41%	–
CCn1nc(C(=O)Nc2nnc(Cc3ccccc3)s2)c2ccccc2c1=O	15.9%	–
Cc1cc(=O)n2c3ccccc3n(CC(O)CNc3ccc(Cl)cc3)c2c1C#N (stereo not drawn)	-3.73%	–
COc1cccc(NC(=O)CCCc2nc(C(C)C)no2)c1	9.4%	–
CC(=O)N1CCN(C(=O)CCC(=O)N2CCC(c3noc4cc(F)ccc34)CC2)CC1	5.39%	–
COc1ccc(C(=O)COC(=O)Cc2c(Cl)cccc2Cl)c(OC)c1	11.5%	–
COc1ccc(/C(=N/OC(=O)c2cccc(F)c2)c2nccc3cc(OC)c(OC)cc23)cc1OC	13.5%	–
Cc1cccc(C)c1Nc1nc(-c2ccccc2)cs1	164%	–
COc1cc(NC(=O)Cn2c3c(c(=O)n2-c2ccccc2)Cc2cc(Cl)ccc2O3)cc(OC)c1	81.6%	–
O=C(O)c1c(F)c(F)c(F)c(F)c1-c1ccccc1	-7.11%	–
NC(=O)Cn1nc(-c2cccc([N+](=O)[O-])c2)c2ccccc2c1=O	-7.8%	–
COc1ccc(Cl)cc1NC(=O)COC(=O)c1nn(C)c(=O)c2ccccc12	4.36%	–
CCCn1nc(C(=O)Nc2ncc(Cc3ccc(F)cc3)s2)ccc1=O	–	31.6 µM (active)
CCN(CC)C(=O)c1sc2nc(C(C)(C)C)nc(C)c2c1C	5.06%	–
Nc1nccnc1C(=O)Nc1cccc(NC(=O)c2ccncc2)c1	8.94%	–
COCCN(CCOC)C(=O)Cc1n[nH]c(=O)c2ccccc12	2.66%	–
Clc1ccc(CN2CCN(c3ncnc4nc[nH]c34)CC2)cc1	12.2%	–
CCCc1cc(=O)oc2cc(OCC(=O)NCc3ccc(S(N)(=O)=O)cc3)ccc12	0.254%	–
O=C(Oc1ccc(Br)cc1)c1cnccn1	142%	–
Cc1cc(/C=C(/C#N)c2nc3ccccc3n2C)cc(C)c1O	189%	–
